Source: PubChem
HCMV antiviral – human cytomegalovirus inhibition; HFF cells, HCMV-luciferase reporter, 72 h; active compounds read low; activity change, negative = inhibition, % at 57.5 µM; actives 4.5% (n = 410,000); in the data active means activity change below about -60%; inconclusive means no clear call, values can overlap the other calls; inactive means above about -39%
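Two-dose cell screen: HFF monolayers treated with compounds and infected with luciferase-expressing HCMV at 1 PFU/cell, 72 h at 37C, then lysed for luciferase measurement.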
Lassa entry inh – blocks Lassa virus binding to or entry into cells. actives 1.2% (n = 300,000). Potency, µM (highest dose often 37.9 µM), inactives show at the highest dose activity change, negative = inhibition, hits mostly inhibitors. Lassa virus pseudotype entry inhibition, cell reporter; calls by dose curve; tested in HEK293 cells; further: potency means the concentration at half of the fitted maximal effect; nearly all actives have a fitted effect of over 50% in size
HCV inh – HCV inhibition | Huh7.5.1 HCVcc-Cre infection, luciferase reporter, 44 h | Potency, µM (highest dose often 41.8 µM), without a hit: at the top dose activity change, negative = inhibition, usual class: inhibitors | actives 3.4% (n = 340,000); active means well fitted inhibition curve with a large enough effect; inconclusive means small, poorly fitted or top-dose-only effect, or another doubt; inactive means no such curve, though single readings can be large or run the other way; further: potency means the concentration at half of the fitted maximal effect
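Reporter virus HCVcc-Cre (~0.5 moi) infects cells exposed to compound; seeding density 1,000 cells/well with 4 h settling beforehand. Luminescence, 15 sec read, taken 44 h post-infection following a 15 min RT substrate incubation.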
Vaccinia mCherry – inhibitors of vaccinia virus infection (mCherry reporter signal). Vaccinia virus mCherry reporter infection, fluorescence. Potency, µM (doses to about 36.5 µM), for the others: top-dose activity change, negative = inhibition, usual class: inhibitors. actives 0.63% (n = 310,000). AID 720579; calls by dose curve; tested in A549 cells; further: potency means the concentration at half of the fitted maximal effect; nearly all actives have a fitted effect of over 35% in size
MARV entry inh – blocks Marburg virus binding to or entry into cells. Marburg virus pseudotyped entry inhibition, cell reporter. Potency, µM (series often up to 37.8 µM), for the others: top-dose activity change, negative = inhibition, usual class: inhibitors. actives 1.8% (n = 300,000). AID 540276; calls by dose curve; tested in HEK293 cells; further: potency means the concentration at half of the fitted maximal effect
Vaccinia Venus – vaccinia inhibition (Venus reporter). Vaccinia virus Venus reporter expression, fluorescence. AID 720580. Potency, µM (series often up to 36.5 µM), for the others: top-dose activity change, negative = inhibition, usual class: inhibitors. actives 0.46% (n = 330,000); calls by dose curve; tested in A549 cells; further: potency means the concentration at half of the fitted maximal effect; nearly all actives have a fitted effect of over 30% in size
* marks the source's active call; other numbers are inactive results; i = inactive; ? = inconclusive; . = no result given; ! = a repeat was not active; [ ] = dose if it differs, or a comment. Only some compounds are listed: those with a hit (about 7.8% of all), similar ones and a draw of the others. On the % scale 0 is the no-effect control and ±100 the full control effect.

SMILES	HCMV antiviral	Lassa entry inh	HCV inh	Vaccinia mCherry	MARV entry inh	Vaccinia Venus
Cc1ccc2c(c1)cc(CN(Cc1cccs1)C(=O)c1ccco1)c1nnnn12	-28	16µM*	?	.	?	.
COCCN(CCOC)C(=O)c1cc2c(=O)n3ccccc3nc2n1C	-2	1%[46.1 µM]	.	-8%	.	-7%
COc1ccc(C(C(=O)NC2CCCC2)N(C(=O)c2ccco2)c2cc3c(cc2C(C)=O)OCO3)cc1OC (centres undefined)	-19	-5%	16%	-15%	7%[46.1 µM]	-14%
O=C(c1ccco1)N(CC1CCCO1)c1nc(-c2ccccc2)cs1 (centres undefined)	-101*	-15%	?	.	1%	.
C=CS(=O)(=O)c1sc(Cl)c(N2CCOCC2)c1[N+](=O)[O-]	-72*	3.2µM*	?	?	5µM*	?
O=C1CCCC/C1=C/Nc1cccc(C(F)(F)F)c1	-29	0%	2%	.	1%	.
CC(C)c1cc(-c2nc(-c3ccccc3)no2)n[nH]1	-39	18%[46.1 µM]	.	-3%	.	-11%
CCc1ccc(-n2nc(CO)c(C(=O)NCc3ccccc3Cl)n2)cc1	22	1%[46.1 µM]	.	1%	0%[46.1 µM]	-6%
CN1C/C(=C\c2ccc(N3CCOCC3)cc2)C(=O)/C(=C/c2ccc(N3CCOCC3)cc2)C1	?	2%	11µM*	?	?	0%
COc1ccc(C2=NS(=O)(=O)N(C)C(C(=O)N3CCc4ccccc4C3)=C2)cc1OC	-28	.	10µM*	-21%	.	-7%
CCC(=O)Oc1ccc(-c2nc3ccccc3c(=O)o2)cc1	15	27%[46.1 µM]	.	-7%	?	-6%
COc1cc(NC(=O)c2ccc(-c3nc(COc4ccccc4)c(C)o3)cc2)cc(OC)c1	-78*	?	.	-16%[7.34 µM]	.	-21%[7.34 µM]
CC(O)(c1ccccc1)[N+]1(CC(=O)c2ccccc2)C=CC=C1 (centres undefined)	.	.	.	-14%	.	-15%
Cc1ccc(-c2cc(C(=O)NC3CCCC3)no2)cc1	55	-12%[46.1 µM]	12%	-8%	10µM*	-7%
N#Cc1c(C(F)(F)F)cc(=O)n2c1[nH]c1ccccc12	-96*	?	?	10µM*	?	?
O=S(=O)(c1ccccc1)c1nc(-c2cccs2)oc1SCc1ccccc1F	-9	17%[46.1 µM]	.	-6%	5%[46.1 µM]	-3%
Cc1cccc(CCN2C(Nc3ccccc3)=NC[C@@H]2CC(C)C)c1	?	.	2.8µM*	-15%	.	-28%
CCCCNC(=O)c1nc2cc(C)c(C)cc2nc1-c1cccc(Br)c1	-94*	.	.	.	.	.
CCCCC[C@H](O)/C=C/C1C(=O)C=C[C@H]1C/C=C\CCCC(=O)OC (some centres undefined)	-110*	.	?	-11%	.	15%
Cc1cc(N2CCOCC2)nc2ccc(NC(=O)CCC(=O)N3CCN(c4ccccc4)CC3)cc12	59	?	?	?	3%[46.1 µM]	-5%
Cc1cc(/C=C2\SC(=O)N(C)C2=O)c(C)n1-c1ccc(S(N)(=O)=O)cc1	-33	.	-20%	.	.	.
COc1cc(SC)ccc1C(=O)N1CCN(Cc2ccccc2)CC1	50	?	25µM*	.	-20%	.
CC(=O)c1ccc(OCC(=O)Nc2ccccc2N2CCCC2)cc1	-83*	-16%[46.1 µM]	-12%	-16%	-35%[46.1 µM]	-8%
C(=C\CSc1nnnn1-c1ccccc1)/CSc1nnnn1-c1ccccc1	5	-7%	?	.	8%	.
CCc1ccc(/C=C2/SC(=S)NC2=O)cc1	.	0%	.	.	?	.
SMILES	HCMV antiviral	Lassa entry inh	HCV inh	Vaccinia mCherry	MARV entry inh	Vaccinia Venus
Cc1cc(NC(=O)CCCN2C(=O)/C(=C\c3cccs3)SC2=S)no1	-34	17%	5%	-14%	?	9%
Cn1c(C(=O)NCc2ccccc2F)cc2oc3ccccc3c21	-63*	.	.	?	?	11%
Cc1cccc(/C=C/c2onc(C)c2[N+](=O)[O-])n1	-109*	-28%	?	-10%[7.34 µM]	-4%[46.1 µM]	-14%[7.34 µM]
COc1cccc(CNC(=O)c2c(OC)cc(=O)n3c2CCN(C(=O)c2ccc(C)s2)CC3)c1	.	.	.	i	.	-5%
CC(C)c1nnc(NC(=O)c2nc(S(=O)(=O)Cc3ccc(F)cc3)ncc2Cl)s1	-102*	?	?	i	?	-6%
O=S(=O)(NCc1cccc(Br)c1)c1ccc(-c2cc(C(F)(F)F)on2)s1	-7	17%[46.1 µM]	.	-12%	.	-12%
COc1ccc(-c2noc(CSc3nnc(Cc4ccccc4)n3-c3cccc(C)c3)n2)cc1OC	?	?	?	-13%	?	-28%
O=C(NC1CCCCC1)c1cc(-c2ccc(F)cc2)on1	54	.	-1%	-5%	12%[46.1 µM]	-4%
COCCn1c(SCC(=O)Nc2nc(C)c(Cl)cc2Cl)nc2ccccc21	?	23µM*	-22%	-14%	?	-8%
Cc1ccc(-c2nc(C)c(CCNC(=O)c3cccs3)s2)cc1	13	-2%[46.1 µM]	.	-7%	.	-14%
CCN(CC(=O)Nc1cccc(S(=O)(=O)N(C)c2ccccc2)c1)Cc1cccs1	?	?	35µM*	?	?	-20%
COc1ccc(/C=C/C(=O)Nc2ccc(-n3nncc3-c3ccccc3)cc2)cc1OC	?	?	13µM*	-6%	?	-24%
CSc1cccc(NS(=O)(=O)c2ccc(C(C)=O)cc2)c1	-68*	?	?	-7%	?	-13%
O=C(O)c1cc(O)c2c(c1)[C@H]([C@H]1c3cc(C(=O)O)cc(O)c3C(=O)c3c(O[C@@H]4O[C@H](CO)[C@@H](O)[C@H](O)[C@H]4O)cccc31)c1cccc(OC3O[C@H](CO)[C@@H](O)[C@H](O)[C@H]3O)c1C2=O (some centres undefined)	-101*	.	0.35µM*!	i	.	-14%
COc1ccc(-c2cc(C(=O)Nc3c(C(=O)c4ccc(C)c(F)c4)oc4ccccc34)no2)cc1	12	2%[46.1 µM]	.	-1%	?	10%
O=C(Nc1ccccc1)c1cccc2c(=O)c3c([nH]c12)CCCC3	-12	2%[46.1 µM]	.	-21%	0%[46.1 µM]	-21%
CC(C)CCn1c(=O)c2cccnc2n(CC(=O)Nc2ccccc2)c1=O	23	.	.	-8%	?	-5%
Fc1ccc(NC(=S)NCCc2ccc(Cl)cc2)cc1	-69*	20%	8%	i	?	-16%
CC(=O)c1cc(C(=O)c2ccccc2)sc1Nc1ccccc1	44	3%	13µM*	-34%	0%	?
O=C1c2ccccc2C(=O)c2c1cccc2N(CCO)CCO	38	3%[46.1 µM]	0%	-24%	6%[46.1 µM]	-9%
COc1ccc(NC(=O)CN2C(=O)C(=O)c3ccccc32)c(OC)c1	49	-12%[46.1 µM]	.	-9%	8%[46.1 µM]	-5%
COC(=O)COc1cc(OCC(=O)OC)c2c(-c3ccccc3)cc(=O)oc2c1	-22	.	1%	.	.	.
